Data on 59 compounds can be found in PubChem BioAssay AID1053133 (Broad Institute, 2014).

Hit rate of the full screen: of about 89,000 compounds, about 10 (0.01%) were called active. Inconclusive results (about 10%) are left out. Rule as the data show it: active = activity change below about -37% (passing the limit was not always enough); inconclusive = no clear call, values can overlap the other calls; tested in A549 cells. The list is a sample of the results.

This test can be described thus: Vaccinia orthopox stage-specific inhibition, primary screen, cell-based, single point (AID 1053133). As to conditions: Vaccinia-infected cells, mCherry/Venus stage reporter fluorescence, stronger effect = lower value, concentration not given here; activity change (Venus): measured here: Venus reporter, other viral stage.
As to `N#Cc1cccc(-c2ccc([C@H]3[C@@H](CO)N[C@@H]3CNC(=O)C3CCC3)cc2)c1`, the activity change (Venus) is -1.58% and the activity change (mCherry) was -4.87% (inactive).
In the same order, the values of `COc1ccc2c3c(n(C)c2c1)[C@H](CO)N(CC1CCCCC1)CC31CCN(Cc2nccs2)CC1` are -17.6% and -20.4% (inactive).
For `C/C=C/c1ccccc1[C@H]1[C@@H](C#N)N(C(=O)Cc2ccccn2)[C@@H]1CO` the same measures were -12.5% and -21.2% (inactive).
For `CCNC(=O)[C@H]1[C@H](CO)[C@H]2Cn3c(cccc3=O)[C@@H]1N2Cc1cc(F)ccc1F` the same measures were 15.1% and 12.8% (inactive).
For the compound `O=C(C[C@@H]1CC[C@@H]2[C@H](COC[C@H](O)CN2C(=O)c2ccc3c(c2)OCO3)O1)NC1CCCC1`, the activity change (Venus) stood at 4.69% and the activity change (mCherry) is 7.59% (inactive).
In the same order, the values of `C[C@@H]1CCCCO[C@H](CN(C)S(=O)(=O)c2ccc(Cl)cc2)[C@H](C)CN([C@@H](C)CO)C(=O)c2cc(NS(=O)(=O)c3cn(C)cn3)ccc2O1` are 3.71% and 0.869% (inactive).
For `CNC(=O)C[C@@H]1CC[C@@H]2[C@H](COC[C@H](O)CN2Cc2ccc(C(F)(F)F)cc2)O1` the same measures were 3.54% and 4.2% (inactive).
For `Cc1noc(C)c1S(=O)(=O)N(C)C[C@@H]1OCCCC[C@@H](C)Oc2ccc(NC(=O)Nc3ccccc3)cc2C(=O)N([C@H](C)CO)C[C@@H]1C` the same measures were 5.28% and 12.8% (inactive).
`CC=Cc1ccc2n(c1=O)C[C@@H]1[C@@H](CO)[C@H](C(=O)NCc3cccc(OC)c3)N[C@H]21` (mixture of isomers): the activity change (Venus) was found to be 12.7% and the activity change (mCherry) is 3.42% (inactive).
In the same order, the values of `C/C=C/c1cnc2c(c1)C(=O)N([C@H](C)CO)C[C@H](C)[C@@H](CN(C)S(=O)(=O)c1ccccc1F)O2` are -1.53% and -5.68% (inactive).
In the same order, the values of `COCC(=O)Nc1ccc2c(c1)C(=O)N(C)C[C@H](OC)[C@@H](C)CN(CCc1ccccc1)[C@@H](C)CO2` are -0.0268% and -4.99% (inactive).
In the same order, the values of `O=C(C[C@@H]1C[C@@H]2c3cc(NC(=O)Nc4ccccc4F)ccc3O[C@@H]2[C@H](CO)O1)NCCc1ccccc1` are 7.27% and 9.1% (inactive).
As for `CCCC(=O)N1CC2(C1)CN(C(=O)Nc1cccc(F)c1)[C@@H](CO)c1c2c2ccc(OC)cc2n1C`, the activity change (Venus) was -2.53% and the activity change (mCherry) was 2.16% (inactive).
In the same order, the values of `COCC(=O)Nc1ccc2c(c1)C(=O)N(C)[C@@H]1CC[C@H](CC(=O)NCC3CC3)O[C@@H]1CO2` are 8.99% and 16% (inactive).
For `COc1ccc2c3c([nH]c2c1)[C@@H](CO)N(C(=O)Cc1ccccc1)CC31CCN(C)CC1` the same measures were -13.2% and -7.54% (inactive).
For `C[C@H](CO)N1C[C@H](C)[C@H](CN(C)C(=O)C2CCOCC2)Oc2ncc(-c3ccccc3F)cc2C1=O` the same measures were 6.04% and 8.11% (inactive).
As to `CO[C@H]1CN(C)C(=O)c2cc(NC(=O)C3CCC3)ccc2OC[C@H](C)N(CC2CCCCC2)C[C@@H]1C`, the activity change (Venus) came to 3.14% and the activity change (mCherry) was -9.01% (inactive).
With `COc1ccc2c3c(n(C)c2c1)[C@H](CO)N(C)CC31CCN(C(=O)Nc2cccc(F)c2)CC1`, the activity change (Venus) was -8.96% and the activity change (mCherry) was -16.1% (inactive).
For `CC(C)NC(=O)N1CC(=O)N2[C@@H](CO)[C@H](c3ccc(C#CCN(C)C)cc3)[C@@H]2C1`, the activity change (Venus) stood at 7.94% and the activity change (mCherry) was 9.18% (inactive).
In the same order, the values of `O=C(C[C@H]1C[C@H]2c3cc(NC(=O)Nc4ccc(C(F)(F)F)cc4)ccc3O[C@H]2[C@@H](CO)O1)NCCc1ccccc1` are 9.77% and 6.8% (inactive).
With `O=C(Nc1ccccc1)N1C[C@@H]2[C@H](c3ccccc31)[C@H](CO)N2C(=O)c1ccccn1`, the activity change (Venus) amounted to 5.62% and the activity change (mCherry) was 10.2% (inactive).
In the same order, the values of `Cc1ccc(S(=O)(=O)N(C)C[C@@H]2Oc3ccc(NS(=O)(=O)c4ccc(F)cc4)cc3CC(=O)N([C@@H](C)CO)C[C@H]2C)cc1` are -2.68% and 2.93% (inactive).
In the case of `COc1ccccc1NC(=O)N[C@H]1CC[C@H](CCn2cc(-c3cccnc3)nn2)O[C@@H]1CO`, the activity change (Venus) is 7.22% and the activity change (mCherry) was -4.31% (inactive).
For `COc1ccc(-c2cn(CC[C@@H]3CC[C@@H](NC(=O)CCN4CCCCC4)[C@@H](CO)O3)nn2)cc1` the same measures were 11.2% and 5.57% (inactive).
In the same order, the values of `O=C(Cc1ccccn1)N[C@@H]1CC[C@H](CCn2cc(-c3ccc(F)cc3)nn2)O[C@@H]1CO` are -0.00768% and 11% (inactive).
For `Cc1ccc(S(=O)(=O)N[C@@H]2CC[C@@H](CCn3cc(C(C)C)nn3)O[C@H]2CO)cc1` the same measures were 2.74% and -0.697% (inactive).
As for `COc1ccc2c3c(n(C)c2c1)[C@H](CO)N(C(=O)c1ccc(F)cc1)CC31CCN(C(C)=O)CC1`, the activity change (Venus) came to 7.75% and the activity change (mCherry) was 25% (inactive).
For `COC(=O)C[C@@H]1CC[C@@H]2[C@H](COc3ccc(NC(=O)Nc4cccc(F)c4)cc3C(=O)N2C)O1` the same measures were 6.13% and 6.13% (inactive).
For `CCNC(=O)[C@@H]1[C@@H](CO)[C@@H]2Cn3c(ccc(C4=CCCCC4)c3=O)[C@@H]2N1Cc1ccccc1F` the same measures were -3.86% and 2.73% (inactive).
For `O=C(Nc1cc(F)ccc1F)N[C@H]1CC[C@H](CCn2cc(C3CCCC3)nn2)O[C@@H]1CO` the same measures were -13.1% and -6.78% (inactive).
Take `C[C@H]1CN([C@@H](C)CO)C(=O)c2cc(C3=CCCC3)cnc2O[C@H]1CN(C)C(=O)Nc1ccc(F)cc1`: the activity change (Venus) is 6.92% and the activity change (mCherry) is 7.38% (inactive).
In the same order, the values of `C[C@@H]1CN([C@@H](C)CO)C(=O)c2cc(NC(=O)C3CCCCC3)ccc2O[C@@H](C)CCCCO[C@H]1CN(C)C(=O)Nc1ccc2c(c1)OCO2` are 1.19% and 1.01% (inactive).
`CC(C)NC(=O)N1[C@H](C(=O)N2CCc3ccccc3C2)[C@@H](CO)[C@@H]2Cn3c(cccc3=O)[C@@H]21`: the activity change (Venus) is 7.39% and the activity change (mCherry) was 13.3% (inactive).
Turning to `CCN1[C@@H]2Cn3c(ccc(C4=CCCCC4)c3=O)[C@H]1[C@@H](C(=O)N1CCCCC1)[C@@H]2CO`, the activity change (Venus) was -4.76% and the activity change (mCherry) is -0.187% (inactive).
For `C[C@H]1CN([C@@H](C)CO)C(=O)c2cc(/C=C/c3ccccc3)cnc2O[C@@H]1CN(C)C(=O)NC1CCCCC1` the same measures were -19.2% and -26.2% (inactive).
In the case of `CS(=O)(=O)N1CC(=O)N2[C@@H](CO)[C@@H](c3ccc(C#CCC4CCCC4)cc3)[C@@H]2C1`, the activity change (Venus) was -6.84% and the activity change (mCherry) was -14.6% (inactive).
As to `COc1ccc(CN2[C@@H](CO)[C@@H]3c4ccccc4N(C(=O)Nc4ccccc4)C[C@@H]32)cc1`, the activity change (Venus) is -11.3% and the activity change (mCherry) is -12.7% (inactive).
In the same order, the values of `CCS(=O)(=O)Nc1ccc2c(c1)C(=O)N(C)[C@H]1CC[C@H](CC(=O)NCc3ccccc3F)O[C@H]1CO2` are 8.23% and -6.34% (inactive).
For `O=C(C[C@H]1C=C[C@H](NC(=O)CC2CC2)[C@@H](CO)O1)NCc1ccccc1` the same measures were 4.6% and 4.83% (inactive).
In the same order, the values of `Cc1noc(C)c1NC(=O)N[C@@H]1CC[C@H](CCNC(=O)C2CCC2)O[C@@H]1CO` are 3.06% and -10.7% (inactive).
In the case of `CO[C@H]1CN(C)C(=O)c2ccc(NC(=O)C3CC3)cc2OC[C@@H](C)N(Cc2ccc(F)cc2)C[C@@H]1C`, the activity change (Venus) is -14.9% and the activity change (mCherry) was -29.4% (inactive).
For `CC(=O)N1[C@@H]2Cn3c(ccc(C4=CCCC4)c3=O)[C@H]1[C@@H](C(=O)NC1CCC1)[C@@H]2CO`, the activity change (Venus) was 2.6% and the activity change (mCherry) was 11.3% (inactive).
As to `O=C(Cc1cccnc1)N1CC(=O)N2[C@H](CO)[C@H](c3ccc(C#CC4CCCC4)cc3)[C@@H]2C1`, the activity change (Venus) is -12.7% and the activity change (mCherry) was -12.6% (inactive).
With `O=C(N[C@@H]1CC[C@H](CCn2cc(-c3ccccn3)nn2)O[C@@H]1CO)c1ccccc1`, the activity change (Venus) is -0.983% and the activity change (mCherry) is 0.892% (inactive).
`O=C(NC[C@H]1CC[C@H]2[C@H](CN2Cc2cccc(Cl)c2)O1)C1CC1`: the activity change (Venus) was found to be 6.08% and the activity change (mCherry) was 4.96% (inactive).
In the same order, the values of `CN(C)C(=O)c1cccc(-c2ccc3c(c2)[C@@H]2[C@@H](CCN2Cc2nccs2)[C@@H](CO)N3)c1` are -3.17% and -14.5% (inactive).
For `O=C(C[C@@H]1CC[C@@H]2[C@H](COC[C@H](O)CN2Cc2ccc(F)cc2)O1)NCc1ccncn1` the same measures were 9.14% and 13.7% (inactive).
In the same order, the values of `CN1CCN(C(=O)C[C@H]2CC[C@H]3[C@@H](COC[C@H](O)CN3CC3CCCC3)O2)CC1` are -10.7% and -14.5% (inactive).
As to `CCCc1cn(CC[C@@H]2CC[C@@H](NC(=O)CCN3CCCCC3)[C@H](CO)O2)nn1`, the activity change (Venus) was 6.3% and the activity change (mCherry) is 4.68% (inactive).
In the same order, the values of `COc1ccc(-c2cn(CC[C@H]3CC[C@@H](NC(=O)CCN4CCCCC4)[C@H](CO)O3)nn2)cc1` are 12% and 0.142% (inactive).
For `N#C[C@@H]1[C@H](c2ccccc2-c2cccc(F)c2)[C@@H](CO)N1C(=O)CN1CCOCC1` the same measures were 4.69% and 12.6% (inactive).
In the same order, the values of `CO[C@H]1CN(C)C(=O)c2ccc(NC(=O)c3ccccc3F)cc2OC[C@H](C)N(C(=O)c2ccccc2F)C[C@H]1C` are 2.58% and -1.92% (inactive).
For `Cc1cc(C(=O)Nc2ccc3c(c2)C(=O)N(C)[C@@H]2CC[C@@H](CC(=O)NC4CCCC4)O[C@@H]2CO3)no1`, the activity change (Venus) amounted to 8.29% and the activity change (mCherry) was 8.19% (inactive).
For `O=C(C[C@@H]1CC[C@@H]2[C@H](COC[C@H](O)CN2C(=O)Nc2cccc(Cl)c2)O1)NCCCN1CCOCC1` the same measures were 5.06% and 10% (inactive).
For `CCC(=O)N1CCC2(CC1)CN(S(C)(=O)=O)[C@@H](CO)c1c2c2ccc(OC)cc2n1C` the same measures were 7.75% and 14.3% (inactive).
With `CC(C)CC#Cc1ccc2c(c1)O[C@H](CN(C)C(=O)Cc1cccnc1)[C@H](C)CN([C@@H](C)CO)S2(=O)=O`, the activity change (Venus) is -21.5% and the activity change (mCherry) was -32.3% (inactive).
In the same order, the values of `O=C(Cc1ccccn1)N[C@H]1CC[C@H](CCn2cc(-c3ccc(F)cc3)nn2)O[C@H]1CO` are 1.48% and 5.56% (inactive).
In the same order, the values of `NCC[C@@H]1CC[C@@H](NC(=O)C2CCCC2)[C@H](CO)O1` are 0.29% and -7.04% (inactive).
As for `COc1ccc(NC(=O)Nc2ccc3c(c2)C(=O)N([C@@H](C)CO)C[C@H](C)[C@H](CN(C)S(=O)(=O)c2ccccc2)OCCCC[C@@H](C)O3)cc1`, the activity change (Venus) is -1.69% and the activity change (mCherry) is -0.413% (inactive).
